Source: article PMC4552634, “A New Set of Chemical Starting Points with Plasmodium falciparum Transmission-Blocking Potential for Antimalarial Drug Discovery” (PLoS ONE, 2015)
Screen size: about 13,000 compounds; about 3,200 (25%) showed an effect of 50% or more. The list shows a part of the results.

test system: P. falciparum stage V gametocytes; design: BacTiter-Glo ATP luminescence viability of purified stage V gametocytes in 384-well plates, per cent inhibition versus DMSO; conditions: 48 h, 5 µM; inhibitor

Row | SMILES | % Inhibition
1 | COc1cc(NC(=O)c2ccc3c(=O)n(Cc4ccccc4)c(=S)[nH]c3c2)cc(OC)c1OC [TCMDC-123804] | 26.78%
2 | COc1ccc(CNC2Cc3ccccc3C2)cc1-c1ccc(S(=O)(=O)NCCc2ccccn2)s1 [TCMDC-132255] | 98.81%
3 | O=C(Cc1c(-c2ccccc2)[nH]c2ccccc12)NC1CCC(CN2CCC(c3c[nH]c4ccccc34)CC2)CC1 (stereo not shown) [TCMDC-139909] | 71.88%
4 | CC(C)c1ccc(CN2CCC(CNC(=O)c3cc(-c4cccc(C(F)(F)F)c4)cs3)C2)cc1 (stereo not drawn) [TCMDC-134435] | 101.9%
5 | Cc1ccc(NC(C)C(=O)Nc2ccc(C#N)cc2)cc1S(=O)(=O)N1CCCCC1 (stereo not shown) [TCMDC-124508] | -17.26%
6 | COc1cc2c(cc1N1CCN(C)CC1)N(C(=O)Nc1ccc(-c3ccncc3)c(Cl)c1Cl)CC2 [TCMDC-139163] | -33.93%
7 | CC(CNCc1cn(Cc2cc(Br)cc(Br)c2)c2ccccc12)CNc1cc(=O)c2ccccc2[nH]1 (stereo not shown) [TCMDC-140681] | 91.88%
8 | Cc1cc(C(F)(F)F)n2nc(C(=O)N(Cc3cncn3Cc3cccc(F)c3)CC3CC3)cc2n1 [TCMDC-132460] | 0.2406%
9 | Oc1ccc(Cl)cc1CN1CCC(CCOC(c2ccccc2)c2ccc(Cl)cc2)CC1 (stereo not drawn) [TCMDC-136035] | 13.31%
10 | CCCCc1ccc(CCNCCCCCCNCCc2ccc(O)c(O)c2)cc1 [TCMDC-131281] | 122.8%
11 | COc1ccc2nccc([C@@H](O)CN3CCC(c4cc(-c5ccc(Cl)cc5)n[nH]4)CC3)c2n1 [TCMDC-141436] | 81.16%
12 | CCNC(=O)NC1CCN(Cc2c(-c3cccs3)nc3ccccc3c2C(=O)N[C@@H](C)C2CCCCC2)CC1 [TCMDC-141704] | 101.3%
13 | CN1CCC(C(=O)Nc2cccc(-c3ccc(-c4nc5cc(C(F)(F)F)ccc5[nH]4)s3)c2)CC1 [TCMDC-132184] | 18.99%
14 | COc1ccc2c(NCCc3ccccc3)cc(-c3ccccc3)nc2c1 [TCMDC-138992] | 28.49%
15 | CC(C)c1cccc(C(C)C)c1NC(=O)NNC(=O)c1ccc(CCN2CCC(c3nc(COCC(F)(F)F)c(-c4ccc(F)cc4)o3)CC2)cc1 [TCMDC-131908] | -22.37%
16 | CC1(C)N=C(N)N=C(N)N1OCOc1cc(Cl)c(Cl)cc1Cl [TCMDC-131783] | 42.76%
17 | O=C(Nc1cccc(CN2CCCN(Cc3cccnc3)CC2)c1)c1cc2ccccc2s1 [TCMDC-141868] | 50.41%
18 | O=C(O)c1ccc(NC(=O)C2CC(=O)N(Cc3ccc(Cl)cc3)C(=Nc3ccc(Cl)cc3)S2)cc1 (stereo not shown) [TCMDC-124036] | -57.25%
19 | Cn1nc(C(F)(F)F)c(-c2ccc(Br)cc2)c1NC(=O)Nc1ccc(F)cc1F [TCMDC-124576] | 44.22%
20 | N#Cc1ccc2c(c1)CCN(CCC1CCC(NC(=O)c3cc4ccccc4[nH]3)CC1)CC2 (stereo not shown) [TCMDC-139633] | -57.67%
21 | Cc1ccc(O)cc1Nc1ccnc2cc(-c3cccc(CNCCS(C)(=O)=O)c3)ccc12 [TCMDC-138472] | -16.38%
22 | COc1ccc(-c2cnc(N)c(-c3ccc(C(N)=O)cc3)c2)cc1OC [TCMDC-133349] | 67.55%
23 | NC(=NCCc1ccc(Cl)c(Cl)c1)c1ccc2ccccc2c1 [TCMDC-137525] | 0.5254%

Row | SMILES | % Inhibition
24 | CC(C)(C)c1ccc(-c2nnc(N)nc2N)cc1 [TCMDC-137284] | -12.55%
25 | Cc1[nH]c(C)c(-c2ccc(-c3cccc(OC(F)(F)F)c3)nc2)c(=O)c1Cl [TCMDC-136286] | 5.058%
26 | COc1ccc2nccc([C@@H](O)CN3CCC(NCc4ccc5c(c4)nnn5C(C)C)CC3)c2c1 [TCMDC-141011] | -16.76%
27 | CC=CC1CCNC(C(O)c2ccnc3ccc(OC)cc23)C1 (stereo not shown) [TCMDC-132000] | 38.01%
28 | COc1ccc(-c2c3c(=O)n(C)c(=O)n(C)c3c3nnc4ccccc4n23)cc1 [TCMDC-125099] | -11.53%
29 | Cc1cc(C)cc(OCC(O)CN(CCN2CCOCC2)C(=O)Nc2ccc(Br)cc2)c1 (stereo not shown) [TCMDC-141491] | 2.41%
30 | OCCN1CCN(C(=S)Nc2ccccc2)CC1 [TCMDC-123846] | -8.492%
31 | Cc1cc(Nc2ccccc2)nc(NCCOc2ccccc2)n1 [TCMDC-137574] | 48.49%
32 | N[C@@H](CCNCc1ccc(-c2cccnc2)cc1)Cc1ccc(F)c(F)c1 [TCMDC-132122] | 33.59%
33 | CCNc1cc(C(=O)N[C@@H](Cc2ccc(F)c(F)c2)[C@H](O)CNC2CCCCC2)cc(N2CCCCS2(=O)=O)c1 [TCMDC-135060] | 26.39%
34 | CCc1cn2c3c(cc(C(=O)N[C@@H](Cc4ccccc4)[C@H](O)CNC4CCOCC4)cc13)N(C(C)C)S(=O)(=O)CC2 [TCMDC-135506] | 37.66%
35 | CC(C)(C)c1cc(C(=O)N2CCN(c3nccnc3C#N)CC2)n(Cc2ccccc2)n1 [TCMDC-134141] | -3.89%
36 | C=CCOc1cccc2c1CCN(CCN1CCC(NC(=O)c3ccc(-c4ccc(Cl)cc4)cc3)CC1)C2 [TCMDC-135633] | -61.81%
37 | CCCC/C=C(\Cl)c1ccc(O)c2c1C[C@H]1C[C@H]3[C@H](N(C)C)C(=O)C(C(N)=O)=C(O)[C@@]3(O)C(=O)C1=C2O [TCMDC-138656] | 85.94%
38 | O=C(NC1CCC(CCN2Cc3cccc(C(F)(F)F)c3C2)CC1)c1cccc(-c2cccnc2)c1 (stereo not shown) [TCMDC-139602] | -51.73%
39 | CC(C)CNCc1ccc(-c2cccc(CNC3CCN(Cc4ccccc4)CC3)c2)cc1 [TCMDC-140480] | 110%
40 | O=c1cc(NCCCNCc2cc3c(Cl)cc(Cl)cc3[nH]2)[nH]c2ccccc12 [TCMDC-139789] | 2.174%
41 | NC(N)=Nc1nc(-c2cccc(NC(=O)Cc3ccccc3)c2)cs1 [TCMDC-139599] | 13.87%
42 | Cc1cccc2nc(-c3ccc(-c4ccc(NC(=O)NCc5cccc(F)c5)cc4)s3)[nH]c12 [TCMDC-133286] | 5.156%
43 | O=C(CCCCCCc1ccccc1)Nc1ccc2nc3c(c(NCc4ccccc4)c2c1)CCCC3 [TCMDC-139063] | 91.52%
44 | O=C(Cc1ccccc1)NC(c1ccc(Cl)cc1)c1ccc2cccnc2c1O (stereo not shown) [TCMDC-124427] | 70.3%
45 | N=C(NCC1CC1c1ccccc1)c1cccc(C(=N)NCC2CC2c2ccccc2)n1 (stereo not shown) [TCMDC-137456] | 113.7%
46 | CCCCCCCCc1c(C)[nH]c(C)c(I)c1=O [TCMDC-137430] | 48.86%

Row | SMILES | % Inhibition
47 | CC1CCCN(c2ccc(NC(=O)c3cccs3)cc2[N+](=O)[O-])C1 (stereo not drawn) [TCMDC-124625] | 1.853%
48 | Cc1ccc(NC(=O)Nc2ccc(Cl)c(C(F)(F)F)c2)cc1-c1ccc(C(=O)Nc2ccncc2)cc1 [TCMDC-133700] | -87.03%
49 | O=C(Nc1ccc(OC2CCN(Cc3ccc(F)cc3)CC2)c(Cl)c1)c1ccoc1 [TCMDC-133744] | 29.48%
50 | N#Cc1ccc(NC(=NCCc2c[nH]c3ccccc23)Nc2ccc(-c3ccccc3)cc2)c(O)c1 [TCMDC-140211] | -66.19%
51 | O=S(=O)(NCCN1CCCC1)c1ccc(-c2cccc(CNC3Cc4ccccc4C3)c2)cc1 [TCMDC-132215] | 70.89%
52 | CC(=O)Nc1cccc(C(=O)Nc2ccc(-c3ccc(-c4nc5cccc(C)c5[nH]4)s3)cc2)c1 [TCMDC-132143] | -2.133%
53 | CC(=O)Oc1c(C(=O)C2CCC(C(C)(C)C)CC2)c(OC(C)=O)c2ccccc2c1OC(C)=O (stereo not shown) [TCMDC-138179] | 0.9625%
54 | O=C(/C=C/c1ccc(Cl)c(Cl)c1)NCCCCCN1CCCN(C(=O)Nc2cc(Cl)cc(Cl)c2)CC1 [TCMDC-135760] | -3.132%
55 | O=c1cc(NCCC(CNCCc2ccccc2)NCc2cc(Br)cc(Br)c2)[nH]c2ccccc12 (stereo not drawn) [TCMDC-140344] | 98.47%
56 | CC1(C)CCC(C)(C)c2c1ccc(C1CCN(CCCCNC(=O)c3ccc(-c4ccc(Cl)cc4)cc3)CC1)c2O [TCMDC-135483] | 86.31%
57 | COc1ccc(CNc2ccnc3cc(OC)ccc23)cc1 [TCMDC-139267] | 1.914%
58 | C[C@H]1CN(Cc2cccc(-c3cc(CNC(=O)c4cccc(C(=O)c5ccc(Cl)c(Cl)c5)c4)ccc3F)c2)CCN1 [TCMDC-136245] | 103.5%
59 | COc1ccc(Nc2nccc(NCCNC(=O)Nc3cc(C)ccc3C)n2)cc1 [TCMDC-133644] | -56.14%
60 | COc1ccc(Nc2ccnc3cc(-c4ccccn4)ccc23)cc1OC [TCMDC-138207] | -27.22%
61 | CCOCCCNc1nc2cc(OC)c(OC)cc2c2nc(-c3ccccc3)nn12 [TCMDC-124406] | -8.61%
62 | COc1ccc2nc3cc(Cl)ccc3c(NCCc3ccccc3)c2c1.Cl [TCMDC-137665] | -3.627%
63 | CCOC(=O)C1CCN(CCOc2cc(NC(=O)/C=C/c3ccccc3Cl)ccc2Br)CC1 [TCMDC-140963] | -16.5%
64 | CC(C)N(CCOc1ccc2c(c1)N(C(=O)Nc1ccc(Cl)c(Cl)c1)CC2)C(C)C [TCMDC-140254] | 8.096%
65 | NCC1CCCN1Cc1ccc(-c2ccc(-c3nc4ccc(F)cc4[nH]3)cc2)cc1 (stereo not shown) [TCMDC-132994] | 65.53%
66 | COc1ccc2nccc(N(C)CC3(O)CCC(NCc4ccc5c(n4)NC(=O)CS5)CC3)c2n1 (stereo not shown) [TCMDC-134496] | 10.91%
67 | COc1ccc(CCNCCCCCCNCCc2cccc([N+](=O)[O-])c2)cc1OC [TCMDC-131262] | 82.84%
